Screening results deposited in PubChem by National Center for Advancing Translational Sciences (NCATS).
An excerpt weighted towards active compounds, which were near 6.5% of everything screened.
HepG2 tox: kills HepG2 cells in TGF-b inhibitor counter-screen; hit rate 0.76% among 410,000; HepG2 CAGA-GFP viability, ATP luminescence, 18 h; Potency, µM (series often up to 46.1 µM), without a hit: at the highest dose activity change, negative = cytotoxicity, hits mostly cytotoxic; further: potency means the concentration at half of the fitted maximal effect
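CellTiter-Glo luminescence gave cytotoxicity after 18 hours at 37 degrees C. The cells were HepG2 CAGA-GFP in 1% FBS DMEM, stimulated with 500 pg/mL TGF-beta after compound addition. %Activity was normalised to no-cell wells (complete cell-killing) and DMSO (no toxicity), and curves were fitted and classified.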
TGFb inhibitor: TGF-b pathway inhibition | HepG2 CAGA-GFP TGF-b/SMAD3 reporter, GFP fluorescence, 18 h; TGF-beta stimulated, 500 pg/mL final | Potency, µM (highest dose often 46.1 µM), for inactives: at the highest dose activity, negative = inhibition, most hits filed as inhibitors | hit rate 1.2% among 410,000 | AID 588855; further: potency means the concentration at half of the fitted maximal effect; on the % scale 0 is the no-effect control and ±100 the full control effect; nearly all actives have a fitted effect of over 65% in size
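Per well, imaged GFP fluorescence of HEPG2 CAGA-GFP cells gives the signal; cells get compound, then TGF-beta (500 pg/mL final), 18 h at 37 degrees C; %Activity versus -TGF-beta and +DMSO controls.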
HT1080-NT tox: kills 2HG-producing HT-1080-NT fibrosarcoma cells; HT-1080-NT fibrosarcoma viability, CellTiter-Glo ATP luminescence, 48 h; Potency, µM (titrated, usually from 46.1 µM), without a hit: top-dose activity, negative = less viability, hits mostly cytotoxic; hit rate 1.6% among 360,000; AID 686970;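 further: NT is the 2HG producing partner of a matched IDH1 knockdown line; potency means the concentration at half of the fitted maximal effect; 0% = DMSO-treated cells and -100% = media-only wells without cells; nearly all actives have a fitted effect of over 55% in size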
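HT-1080-NT; 750 cells/well; 5% FBS RPMI; 48 h compound, 37 degrees C; CellTiter-Glo luminescence; curve fitting and curve-class assignment.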
IL1B secr inh: inhibitors of inflammasome signaling (IL-1 beta secretion). THP-1 LPS/ATP IL-1B secretion, AlphaLISA, 16 h; active compounds read low. activity change, % at 57.5 µM. hit rate 4.7% among 360,000; in the data active means activity change below about -50%; inconclusive means mostly about -30% to -49%; further: on the % scale 0 is the no-effect control and ±100 the full control effect
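THP-1 cells pretreated 1 hr with compounds (up to 57.5 uM final), then stimulated with LPS (250 ng/mL final) plus ATP (1.25 mM final); secreted IL-1B measured by AlphaLISA after 16 hr, decreased signal indicating inhibition.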
HT1080 IDH1KD tx: toxicity to HT-1080 IDH1 knockdown cells (counter line). HT-1080 IDH1 knockdown viability, ATP luminescence, 48 h. Potency, µM (titrated, usually from 46.1 µM), for the others: at the top dose activity, negative = toxicity, most hits filed as cytotoxic. hit rate 2% among 360,000;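 further: potency means the concentration at half of the fitted maximal effect; 0% = DMSO wells and -100% = cell-free medium wells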
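IDH1KD HT-1080 cells, 750/well, RPMI + 5% FBS; compound pinned after 2 h settling; 48 h, 37 °C; CellTiter-Glo luminescence; % activity normalised to DMSO and no-cell wells; curves fitted, classed by r2 and efficacy.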
Giardia kill: kills Giardia lamblia; Giardia lamblia trophozoite viability; activity change, % at 7.66 µM, hits read low; hit rate 0.15% among 340,000; AID 540267; in the data active means activity change below about -80%; inconclusive means between about -30% and that limit;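 further: parasites exposed to compound for two days anaerobically before the ATP read; on the % scale 0 is the no-effect control and ±100 the full control effect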
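ATP-content bioluminescence gauges trophozoite survival. Cells (100/well) receive compound and incubate anaerobically for 48 hrs at 37 deg C; detection reagent follows for 15-30 min at room temperature.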
Starred values were filed as active, the others as inactive; ? = inconclusive; . = no result given; [ ] = another dose, or the depositor's remark. Unless noted, the call rests on the fitted dose curve; in most records, active means well fitted curve in the direction sought with a large enough effect; inconclusive means small, poorly fitted or top-dose-only effect, or another doubt; inactive means no such curve, though single readings can be large; an effect the other way counts as inactive or inconclusive.

SMILES	HepG2 tox	TGFb inhibitor	HT1080-NT tox	IL1B secr inh	HT1080 IDH1KD tx	Giardia kill
Cc1cccc(CN2C(=O)[C@@H]3Cc4c([nH]c5ccccc45)C(C)(C)N3C2=O)c1	-21%	?	.	.	.	5
COc1ccc(CCn2c(-c3ccco3)nc3ccccc3c2=O)cc1OC	-28%	-9%	-14%	-54*	?	-5
O=C1CSC(=S)N1c1cccc(F)c1	-1%	?	-17%	34	1%	-11
Cc1nc([N+](=O)[O-])c(SCC(N)=O)n1Cc1ccccc1	-4%	-12%	7%	-18	12%	14
COc1ccccc1CC(=O)Nc1ccccc1O	9%	-9%	8%	6	2%	-16
O=C(c1ccc2c(c1)OCCO2)N1CCCC(CNS(=O)(=O)c2cccs2)C1 (configuration not stated)	-4%	2%	15%	5	8%	-21
CCOC1CC(C)(C)NC(=S)N1 (configuration not stated)	16%	4%	14%	-1	?	?
O=c1cc(C=NNc2ccccc2)[nH]c(=O)[nH]1	-12%	-2%	-8%	-6	4%	-3
C#CCOCCOCCOCCNc1nc(N2CCN(C(=O)CCCCCCCCCCNC(=O)[C@H](CCC(=O)O)n3cc(CCCCCN)nn3)CC2)nc(N2CCN(C(=O)CCCCCCCCCCNC(=O)[C@@H]([C@H](C)O)n3cc(C)nn3)CC2)n1	-25%	-5%	-4%	?	1%	8
O[Si](CCCN1CCCCC1)(c1ccc(F)cc1)C1CCCCC1 (configuration not stated)	-42%	35%	?	?	21µM*	-11
O=C(NNC(=O)c1ccccc1[N+](=O)[O-])Nc1ccc(Cl)cc1	2%	-9%	3%	-7	11%	-4
COc1ccc(Cc2nnc(N/N=C/c3ccc(O)cc3)[nH]c2=O)cc1OC	-6%	?	?	-130*	?	11
CCN1CCN(c2ccc(NC(=O)c3cccc(F)c3)cc2Cl)CC1	-26%	5%	?	-50*	?	4
CCCCC1(CO)C(=O)N(c2ccccc2)N(c2ccccc2)C1=O	-25%	-13%	-7%	-18	-12%	17
CCS(=O)(=O)c1oc(-c2ccc(F)cc2)nc1S(=O)(=O)c1ccc(Br)cc1	3.5µM*	2.8µM*	.	.	.	.
Cc1cccc(CN2CCCC(C(=O)Nc3ccccc3Oc3cccnc3)C2)c1 (configuration not stated)	-43%	-26%	-19%	-56*	-19%	-5
COc1ccc(NC(=O)C2CCCN(c3nn4c(=O)cc(C)nc4s3)C2)cc1 (configuration not stated)	-8%	-13%	-5%	-12	-3%	-4
Cc1ccc(SCC(=O)OC(C)C(=O)NC2CCCCC2C)c(C)c1 (configuration not stated)	-8%	-5%	9%	-5	6%	-5
CCO[C@@H]1OC(C(=O)N2CCN(Cc3ccc4c(c3)OCO4)CC2)=C[C@H](c2ccc(Br)cc2)[C@H]1CCCO	-2%	?	-7%	?	-7%	1
CCCCn1nnnc1C(c1cc2ccccc2o1)N(CCN(C)C)Cc1ccccc1 (configuration not stated)	.	.	18µM*	?	21µM*	.
COC(=O)c1ccccc1NC(=O)CSc1nncn1C	4%	2%	5%	3	8%	-4
CCC(C)Sc1ccc(-c2nc3ccc(C)cn3c2NC2CCCCC2)cc1 (configuration not stated)	-26%	1%	.	21	.	-12
O=C(O)c1ccc(N/N=C/c2ccc(-c3ccc(Br)cc3)o2)cc1	8%	4%	26µM*	32	23µM*	-5
CCN(CC)c1cc(C)c2cc(NC(=O)c3ccccc3F)ccc2n1	-37%	-11%	-11%	-57*	-23%	7
O=C(CSc1nnc(-c2ccccc2Br)o1)Nc1nncs1	16µM*	-14%	-3%	-17	1%	-9
SMILES	HepG2 tox	TGFb inhibitor	HT1080-NT tox	IL1B secr inh	HT1080 IDH1KD tx	Giardia kill
NC(=O)c1ccc(NC(=O)COC(=O)C23CC4CC(CC(C4)C2)C3)cc1	1%	2%	12%	4	5%	.
O=C(c1ccc(Cl)c(S(=O)(=O)N2CCOCC2)c1)N1CCc2ccccc2C1	-16%	-25%	0%	-64*	-13%	22
Cc1cc(C)n(Cc2ccc(NC(=O)c3nn(C)cc3[N+](=O)[O-])cc2)n1	-5%	?	10µM*	-63*	6.3µM*	5
CCn1[nH]c(=O)c(=Nc2c(C)n(C)n(-c3ccccc3)c2=O)cc1-c1ccc(Cl)cc1	-38%	0%	-13%	-52*	-16%	-10
O=C(Nc1ccc([N+](=O)[O-])cc1)Nc1nc(-c2ccc(Cl)s2)cs1	10µM*	?	6.5µM*	-99*	7.3µM*	-23
Cc1noc2ncnc(N3CCCC3)c12	-1%	4%	-4%	0	-1%	4
CCN(c1ccccc1)S(=O)(=O)c1ccc(OC)c(NC(=O)Cc2ccccc2OC)c1	2%	13%	5%[9.24 µM]	0	-10%	-3
COc1ccc(Br)cc1C1NC(c2ccc3c(c2)OCO3)=CC(c2cc(Cl)ccc2O)N1 (configuration not stated)	11µM*	?	.	.	.	2
COc1ccc(CC(=O)Nc2nc3ccc(F)cc3s2)cc1S(=O)(=O)N1CCOCC1	-55%	?	-18%	-59*	?	-20
CN1CCN(c2nc3cc(C(F)(F)F)ccc3n3cccc23)CC1	-6%	52%	?	?	23µM*	-8
O=C(NCCCN1CCOCC1)c1ccc2c(=O)n(Cc3cccc(Br)c3)c(=S)[nH]c2c1	-35%	-27%	?	-65*	?	5
O=C(CSc1nc2ccccc2nc1SCC(=O)N1CCOCC1)N1CCOCC1	14%	-13%	-1%	-10	0%	8
S=C(Nc1cccc(Cl)c1)N1CCOCC1	-1%	-2%	14%	25	13%	-1
O=C(CNC(=S)N(Cc1ccccc1)Cc1cccs1)NCc1ccc(F)cc1	-3%	14%	-12%	-71*	-26%	-4
C#CC[N+](C)(C)C(C#Cc1ccccc1)CC=C (configuration not stated)	-52%	0%	-17%	-73*	?	8
CSc1ccccc1C(=O)NCCOc1cccc(C)c1	-16%	1%	-2%	-91*	-6%	2
CC(C)(C)OC(=O)[C@H](Cc1ccccc1)NC(=O)c1[nH]cnc1C(=O)Nc1ccc(Cl)cc1	16µM*	?	?	-59*	?	9
CCCCN(CC)Cc1ccc(CNC(=S)Nc2ccc(C)cc2Cl)o1	-32%	-23%	?	-62*	-27%	-10
